Hits are enriched below; roughly 6.2% of the tested compounds scored in any of these assays.
KB-V1 MDR tox: KB-V1 MDR subline cytotoxicity; KB-V1 MDR cells viability, CellTiter-Glo, 72 h; Potency, µM (doses to about 46.1 µM), usual class: cytotoxic; AID 1347076; hit rate 3.4% among 400,000; also: % is scaled to controls: 0 for no effect and ±100 for the full control effect; nearly all actives have a fitted effect of over 60% in size
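Cytotoxicity toward P-gp-expressing KB-V1 cells was determined as loss of CellTiter-Glo luminescence after 72 h at 37 degrees C. Compounds were tested in quantitative HTS format across a concentration range, with curves fitted to normalized data.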
KB-3-1 tox: KB-3-1 parental cell cytotoxicity; hit rate 1.4% among 400,000; AID 1347075; KB-3-1 viability, CellTiter-Glo ATP luminescence, 72 h; Potency, µM (doses to about 46.1 µM), usual class: cytotoxic; also: % is scaled to controls: 0 for no effect and ±100 for the full control effect; nearly all actives have a fitted effect of over 60% in size
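KB-3-1 cells, DMEM (no phenol red) + 10% FBS; compound by pin transfer, 72 h, 37 °C. Readout: CellTiter-Glo luminescence after 10 min. Data normalized, curve-fitted.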
ATXN viability: cell viability loss in ATXN counter-screen; S2 cells (HEK-293 line with an ATXN2-luciferase reporter) viability, CellTiter-Fluor protease fluorescence, 24 h; Potency, µM (highest dose often 56.7 µM), usual class: cytotoxic; hit rate 0.49% among 400,000; also: nearly all actives have a fitted effect of over 40% in size
HT1080NT lethal: kills 2HG-producing HT-1080-NT fibrosarcoma cells. hit rate 1.6% among 360,000. Potency, µM (top dose mostly 46.1 µM), for the others: top-dose activity, negative = less viability, actives largely listed as cytotoxic. AID 686970. HT-1080-NT fibrosarcoma viability, CellTiter-Glo ATP luminescence, 48 h;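 also: NT is the 2HG producing partner of a matched IDH1 knockdown line; 0% = DMSO-treated cells and -100% = media-only wells without cells; nearly all actives have a fitted effect of over 55% in size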
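Read-out is CellTiter-Glo luminescence after 10 minutes at room temperature, following 48 hours' compound treatment of HT-1080-NT cells (750 cells/well, RPMI, 5% FBS, 37 degrees C).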
ATXN2 expr inh: inhibitors of ATXN2 expression. HEK-293 ATXN2-luciferase reporter, luminescence, 24 h. Potency, µM (top dose mostly 57 µM), for inactives: at the highest dose activity change, negative = inhibition, hits mostly inhibitors. hit rate 0.72% among 360,000; also: % is scaled to controls: 0 for no effect and ±100 for the full control effect; nearly all actives have a fitted effect of over 55% in size
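qHTS (up to 57 uM final) was run with 24 h compound exposure of reporter cells at 37 °C. Each well was multiplexed: SteadyGlo luminescence measured ATXN2-luciferase expression after a fluorogenic Gly-Phe-AFC viability readout (25 uM final).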
HT1080 IDH1KD tx: kills HT-1080 cells with IDH1 knockdown. hit rate 2% among 360,000. HT-1080 IDH1 knockdown viability, ATP luminescence, 48 h. Potency, µM (top dose mostly 46.1 µM), without a hit: at the top dose activity, negative = toxicity, usual class: cytotoxic;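 also: 0% = DMSO wells and -100% = cell-free medium wells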
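HT-1080-IDH1KD cells (IDH1 knocked down), 750/well in RPMI with 5% FBS, treated with compound 48 h at 37 degrees C. Viability by CellTiter-Glo luminescence, normalised to DMSO and no-cell wells; concentration-response curves classed.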
Active calls of the source: *; i = inactive; ? = inconclusive; . = not tested or not shown; [ ] = remark or other dose. Calls follow the shape of the dose curve; as a rule, active = well fitted curve in the direction sought with a large enough effect; inconclusive = small, poorly fitted or top-dose-only effect, or another doubt; inactive = no such curve, though single readings can be large; an effect the other way counts as inactive or inconclusive. Potency is read from the fitted curve at half-maximal effect.

SMILES | KB-V1 MDR tox | KB-3-1 tox | ATXN viability | HT1080NT lethal | ATXN2 expr inh | HT1080 IDH1KD tx
COc1ccc(C(=O)Nc2nc(-c3nnn(-c4ccc(C(C)C)cc4)c3C)ns2)cc1 | ? | i | i | . | -23.4% | .
COC(=O)c1cccc(NC2=NS(=O)(=O)c3ccccc32)c1 | ? | i | i | . | 12.2% | .
COc1ccc(-c2csc(NC(=O)CSc3nnc(Nc4ccccc4C)s3)n2)cc1 | i | i | ? | 20.6µM* | -34.9% | 20.6µM*
CCOC(=O)C(O)c1ccccc1 (centres undefined) | . | . | i | . | 6.7% | .
CCCOc1ccc(C(=O)NNC(=S)NC(C)=O)cc1 | i | 16.4µM* | ? | 7.08µM* | ? | 7.08µM*
COc1ccc(-n2c(=O)c3c(c4cc(OC)ccc4n3C)n(CC(=O)NCC3CCCO3)c2=O)cc1 (centres undefined) | i | i | i | . | -1.9% | .
COc1cc(F)c(F)c(Nc2ccc(I)cc2F)c1NS(=O)(=O)C1(C[C@H](O)CO)CC1 | . | . | . | . | -6.3% | .
COc1cc(-c2nnc(CSc3nnc(Nc4ccc(C(C)C)cc4)s3)o2)cc(OC)c1OC | 20.6µM* | i | ? | ? | -59.0% | 16.4µM*
COc1cccc(-c2cc(C(=O)Nc3c(C)nn(Cc4ccccc4)c3C)no2)c1 | i | i | i | -7.2% | -3.4% | ?
COc1cc2nc(-c3cc(F)ccc3O)nc(N[C@@H]3CNC[C@@H]3C(C)(C)O)c2cc1OC | . | . | . | . | 21.7µM* | .
COc1ccc(CNC(=O)c2cc3c(C)nc4ccccc4c3o2)c(OC)c1 | 11.6µM* | ? | ? | -6.1% | -31.3% | ?
CCCCOc1ccc(C(=O)NNC(=S)NC(=O)CC)cc1 | ? | ? | ? | ? | 25.1µM* | ?
CCCCCNCc1ccc(Cl)cc1 | i | i | i | -0.1% | -5.2% | 3.3%
CS(=O)(=O)N1CCc2cc(-c3csc(NC(=O)Cc4cccs4)n3)ccc21 | i | i | ? | 10µM* | 17.8µM* | ?
Clc1ccc(SCc2cc(N3CCOCC3)nc(-c3ccccn3)n2)cc1 | ? | ? | ? | -5.8% | 6.31µM* | -17.3%
Cc1ccc2c(c1)-c1nc(-c3ccc(Cl)cc3)cc(-c3coc4ccccc4c3=O)c1CO2 | i | i | i | . | 6.5% | .
CC1=NNC(=O)/C1=C\c1cn(-c2ccccc2)nc1-c1ccc(Cl)cc1 | 16.4µM* | 25.9µM* | . | 7.31µM* | 12.6µM* | 5.8µM*
Cc1cc(=O)n(CC(=O)NC(C)c2ccccc2)c2c1c(C)nn2-c1cccc(F)c1 (centres undefined) | i | i | i | . | 7.0% | .
O=C(Nc1nc(-c2ccc3c(c2)OCCO3)cs1)c1ccc(S(=O)(=O)N2CCCCC2)cc1 | 8.2µM* | ? | i | ? | -33.8% | -10.2%
CCOc1ccc(NC(=O)CN(C)C(=O)c2cccnc2Sc2ccc(C)cc2C)cc1OCC | 16.4µM* | i | i | 4.7% | 3.4% | -11.9%
CCCCNS(=O)(=O)c1cc(-c2nn(C)c(=O)c3ccccc23)ccc1C | ? | 16.4µM* | i | -20.4% | -11.6% | ?
Cc1nnc(N2CCOCC2)c2nn(-c3cccc(Cl)c3)c(C)c12 | 3.66µM* | i | i | -3.5% | -14.7% | 0.9%
O=C(NCC(=O)N1CCN(S(=O)(=O)c2ccc3c(c2)OCCO3)CC1)c1ccccc1F | i | i | i | -2.8% | -0.3% | -1.5%
C[C@H]1NCc2cc(-c3ccc4c(=O)c(C(=O)O)cn(C5CC5)c4c3OC(F)F)ccc21 | . | . | i | . | 5.0%[25.6 µM] | .
COC(=O)[C@]12CCCCC=C1N(Cc1ccc3c(c1)OCO3)C(=O)[C@H](CC(=O)NCCCCc1ccccc1)C2 | 16.4µM* | i | . | ? | . | ?
SMILES | KB-V1 MDR tox | KB-3-1 tox | ATXN viability | HT1080NT lethal | ATXN2 expr inh | HT1080 IDH1KD tx
Cc1ccccc1Oc1nc(-c2ccccn2)nc2ccccc12 | 9.2µM* | i | ? | ? | ? | -27.1%
CCN1CCCC1CNC(=O)c1cnn(-c2nccc(-c3cccs3)n2)c1C1CC1 (centres undefined) | . | . | i | . | . | .
NC(=O)c1ccccc1NC(=O)CSc1nc2ccccc2c(=O)[nH]1 | . | . | i | 13µM* | 8.3% | ?
CCOC(=O)c1c(C=O)c(C)n(Cc2ccccc2Cl)c1C | 23.1µM* | i | i | 0.4% | -7.6% | -12.0%
COC(=O)c1c(NC(NC(=O)CC(C)C)C(Cl)(Cl)Cl)sc2c1CCC2 (centres undefined) | 18.4µM* | i | i | 0.8% | -15.0% | -14.4%
N#Cc1ccc(C(=O)Nc2nnc(-c3cccs3)o2)cc1 | i | ? | i | -20.3% | ? | -27.6%
Cc1cccc(N2CCN(C(=O)Cn3ncc4c3-c3ccccc3OC4)CC2)c1C | i | i | ? | . | ? | .
Cc1cc(Br)cn2c(Cc3cccc(F)c3)c(-c3ccc(F)cc3)nc12 | i | 16.4µM* | i | ? | 2.2% | -15.8%
CCN(C(=O)Cn1cc(C(=O)c2ccc(F)cc2)c(=O)c2ccc(C)nc21)c1cccc(C)c1 | i | i | i | . | -8.1% | .
Nc1ccc(-c2cc(NC=O)c3ncc(-c4cccc(C(F)(F)F)c4)n3c2)cn1 | i | i | i | -7.7% | ? | -25.8%
CC1(C(=O)Nc2cnc3ccccc3c2)CCN1C(=O)c1ccccc1CCc1ccccc1 (centres undefined) | 18.4µM* | ? | i | ? | 20µM* | ?
Cc1cc(C)c(C)c(S(=O)(=O)N2CCN(c3ccccn3)CC2)c1C | ? | i | i | -17.0% | -5.3% | -0.3%
c1cc2cc(CNc3nc(NCC4CC4)nc4ccsc34)ccc2o1 | ? | i | . | ? | ? | 13µM*
COC(=O)C1CCC(=O)N1C(c1ccc(OC)cc1)c1cc(OC)c(OC)c(OC)c1 (centres undefined) | 7.31µM* | 0.82µM* | ? | 1.16µM* | 4.2% | ?
N=C1/C(=C/c2cccs2)C(=O)N=C2SN=C(SCc3ccccc3)N12 | 23.1µM* | ? | i | -1.6% | 3.3% | -10.3%
CCOC(=O)C1=C(C)NC(=S)NC1c1ccc(-c2ccc(Cl)cc2)o1 (centres undefined) | 8.2µM* | ? | ? | 0.2% | -38.8% | -15.4%
Cc1cnc(-n2ncc(C(=O)N(CCO)C(C)C)c2-c2cccs2)nc1-c1ccc(F)cc1 | . | . | i | . | . | .

Source: PubChem BioAssay (National Center for Advancing Translational Sciences (NCATS))
